# Measured values taken from PubChem BioAssay (EPA / NIEHS).
# Several values for one entry are separate records, joined by “and”; a condition that tells them apart may be missing. Equal entries are not always repeated. More than one record can exist for a structure, and the calls need not agree. Activity calls are given as the source filed them. How the source made its calls: active means hit-call score of the fitted dose curve at least 0.9, where 1 is the maximum; inactive means score below 0.9.
# Columns and labels:
# [1] = APR_HepG2_CellLoss_72hr: Apredica 72-hour HepG2 Assay for Cell Loss (AID 2282915); details: high-content imaging
# Procedure, shortened: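 Cell number comes from Hoechst 33342-labelled nuclei, imaged at 20x after 3.7% formaldehyde fixation. Dosing was 0.39–200 uM, ten concentrations in duplicate, 0.5% DMSO final, for 72 h. Bidirectional fit relative to DMSO baseline.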
# [2] = APR_HepG2_P-H2AX_72hr: Apredica 72-hour HepG2 Assay for H2AX Phosphorylation (AID 2282916); details: imaging, actives raise or lower the signal;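 further: phospho-histone H2A.x immunostain intensity per cell marking DNA damage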
# Procedure, shortened: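 Phospho-histone H2A.x immunofluorescence, multiplexed with Hoechst and c-Jun, quantified by high-content imaging. Compounds applied to HepG2 for 72 h across ten concentrations (0.39–200 uM, 0.5% DMSO), in duplicate; DMSO baseline.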
# [3] = APR_HepG2_MitoMembPot_72hr: Apredica 72-hour HepG2 Assay for Mitochondrial Membrane Potential (AID 2282917); details: imaging, actives raise or lower the signal
# Procedure, shortened: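 Membrane potential read by MitoTracker Red CMXRos (250 nM, 30 min, pre-fixation) fluorescence imaging of HepG2 after 72 hr exposure. Ten concentrations, 0.39–200 uM, duplicate wells, 0.5% DMSO; fitted in both directions against DMSO baseline.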
# [4] = APR_HepG2_MitoticArrest_72hr: Apredica 72-hour HepG2 Assay for Mitotic Arrest (AID 2282918); details: high-content imaging, actives raise or lower the signal
# Procedure, shortened: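 Read-out is phospho-histone H3 immunofluorescence with Hoechst nuclear segmentation, imaged at 20x. Human HepG2 liver cells received ten concentrations (0.39–200 uM, final DMSO 0.5% v/v) for 72 hr before fixation. Gain or loss of signal was fitted relative to DMSO.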
# [5] = APR_HepG2_MicrotubuleCSK_72hr: Apredica 72-hour HepG2 Assay for Microtubule CSK Stabilty (AID 2282919); details: HepG2 microtubule cytoskeleton, high-content imaging, actives raise or lower the signal
# Procedure, shortened: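 High-content imaging of alpha-tubulin staining in fixed HepG2 cells after 72 hr treatment with ten concentrations from 0.39 to 200 uM (0.5% DMSO). Fitting was bidirectional against DMSO; taxol served as positive control.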
# [6] = APR_HepG2_P-H2AX_24hr: Apredica 24-hour HepG2 Assay for H2AX Phosphorylation (AID 2282920); details: high-content imaging, actives raise or lower the signal
# Procedure, shortened: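 HepG2, 24 hr, cpd 0.39–200 uM (10 conc, duplicate), DMSO 0.5% v/v final. Fix 3.7% formaldehyde, Triton X-100 permeabilize, anti-phospho-H2A.x 1:200 + Hoechst 2 ug/mL. Imaged, bidirectional fit vs DMSO.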
# [7] = APR_HepG2_StressKinase_72hr: Apredica 72-hour HepG2 Assay for Stress Kinase (AID 2282921); details: HepG2 stress kinase (phospho-c-Jun) imaging, actives raise or lower the signal
# Procedure, shortened: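 Stress kinase signal is phospho-c-Jun immunofluorescence (1:500 primary, Cy3 secondary) in fixed, permeabilized human HepG2 cells imaged at 20x. Exposure lasted 72 hr over ten concentrations from 0.39 to 200 uM, 0.5% DMSO, in duplicate. Bidirectional fit versus DMSO.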
# [8] = APR_HepG2_p53Act_72hr: Apredica 72-hour HepG2 Assay for p53 Activation (AID 2282923); details: high-content imaging, actives raise or lower the signal;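 further: average cellular p53 protein immunofluorescence intensity in HepG2 cells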
# Procedure, shortened: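 After 72 h with compound (ten points, 0.39 to 200 uM, final DMSO 0.5% v/v), fixed HepG2 cells were labelled with sheep anti-p53 and Hoechst 33342 and imaged; gain or loss versus DMSO scored.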
# [9] = APR_HepG2_MitoMass_72hr: Apredica 72-hour HepG2 Assay for Mitochondrial Mass (AID 2282924); details: high-content imaging, actives raise or lower the signal;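 further: MitoTracker Red CMXRos stain intensity per cell imaged as mitochondrial mass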
# Procedure, shortened: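 Readout is imaged MitoTracker Red (250 nM, 30 min, pre-fixation) signal, fitted bidirectionally against DMSO baseline. Human HepG2 liver cells received compound 0.39–200 uM in duplicate for 72 hr, final DMSO 0.5%.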
# [10] = APR_HepG2_NuclearSize_72hr: Apredica 72-hour HepG2 Assay for Nuclear Size (AID 2282925); details: high-content imaging, actives raise or lower the signal
# Procedure, shortened: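 Nuclear size was read by high-content imaging of Hoechst 33342 stain after formaldehyde fixation. Compounds ran 72 h on HepG2 at 0.39 to 200 uM, with final DMSO 0.5% v/v. Curves fitted both directions relative to DMSO control.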
# [11] = target: CCAAT/enhancer-binding protein beta (Homo sapiens) (UniProt P17676); assay: ATG_C_EBP_CIS: Attagene CIS-FACTORIAL HepG2 Assay for human CCAAT/Enhancer Binding Protein (C/EBP) beta (AID 2282927); details: HepG2 Attagene cis-factorial transcription factor reporter; actives raise or lower the signal
# Procedure, shortened: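 Changes in reporter mRNA, rather than exogenous chimeric receptor activity, reflect native C/EBP signalling in transfected HepG2 cells dosed for 24 h; transcripts are detected by RT-PCR and capillary electrophoresis.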
# [12] = ATG_CMV_CIS: Attagene CIS-FACTORIAL HepG2 Assay for human CMV (Internal Marker) (AID 2282928); details: HepG2 CMV promoter reporter, transcription factor profiling; actives raise or lower the signal;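 further: endpoint acts as a background internal control marker rather than a target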
# Procedure, shortened: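 Readout: fluorescent reporter cDNA fragments separated by capillary electrophoresis after RT-PCR and HpaI cut. Cells: HepG2 carrying transfected cis-promoter reporter constructs, dosed 24 h. Endpoint serves as background internal-marker control, fit bidirectionally versus DMSO.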
# [13] = ATG_DR4_LXR_CIS: Attagene CIS-FACTORIAL HepG2 Assay for human Liver X Receptor (LXR), DR4 submotif (AID 2282929); details: HepG2 Attagene DR4 cis-reporter, mRNA transcription; actives raise or lower the signal
# Procedure, shortened: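 The endpoint is DR4-element-driven reporter transcripts after 24 h chemical exposure of transfected HepG2 cells. These were measured via RT-PCR and capillary electrophoresis, and gain or loss of signal was fitted relative to DMSO controls.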
# [14] = target: Aryl hydrocarbon receptor (Homo sapiens) (UniProt P35869); assay: ATG_Ahr_CIS: Attagene CIS-FACTORIAL HepG2 Assay for human Aryl Hydrocarbon Receptor (Ahr) (AID 2282930); details: HepG2 AhR cis-factorial reporter transcription; actives raise or lower the signal
# Procedure, shortened: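 HepG2, transient MRTU (cis) transfection, 24 h exposure. RNA → cDNA → PCR → 6-FAM primer extension → HpaI 2 h 37 C → CE. Fit: bidirectional, DMSO baseline.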
# [15] = ATG_AP_1_CIS: Attagene CIS-FACTORIAL HepG2 Assay for human Activator Protein 1 (AP-1) (AID 2282931); details: HepG2 Attagene cis-factorial AP-1 reporter mRNA; actives raise or lower the signal
# Procedure, shortened: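 Readout is reporter transcript level from endogenous transcription factor activity, quantified by RT-PCR with fluorescent primer extension and capillary electrophoresis. Transiently transfected HepG2 cells, 24 h exposure. Curves fitted both directions versus DMSO.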
# [16] = ATG_BRE_CIS: Attagene CIS-FACTORIAL HepG2 Assay for human Bone Morphogenetic Protein (BMP) Response Element (BRE) (AID 2282933); details: HepG2 BMP response element reporter, Attagene transcription factor profiling; actives raise or lower the signal
# Procedure, shortened: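 Read-out: reporter mRNA induction quantified by RT-PCR and capillary electrophoresis after 24 h chemical exposure of transfected HepG2 cells. Endogenous factor activity on the BMP response element; gain or loss fitted against DMSO baseline.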
# [17] = ATG_AP_2_CIS: Attagene CIS-FACTORIAL HepG2 Assay for human Activator Protein 2 (AP-2) (AID 2282932); details: HepG2 AP-2 cis-reporter, Attagene transcription factor profiling; actives raise or lower the signal
# Procedure, shortened: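 Endogenous transcription factor activity is reported through transfected multiplex reporter constructs in HepG2, after 24 h of compound exposure. Transcripts were quantified by RT-PCR and capillary electrophoresis of fluorescent fragments. Bidirectional fit against DMSO.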
# Sequence of Aryl hydrocarbon receptor (Homo sapiens) (P35869 whole entry, looked up): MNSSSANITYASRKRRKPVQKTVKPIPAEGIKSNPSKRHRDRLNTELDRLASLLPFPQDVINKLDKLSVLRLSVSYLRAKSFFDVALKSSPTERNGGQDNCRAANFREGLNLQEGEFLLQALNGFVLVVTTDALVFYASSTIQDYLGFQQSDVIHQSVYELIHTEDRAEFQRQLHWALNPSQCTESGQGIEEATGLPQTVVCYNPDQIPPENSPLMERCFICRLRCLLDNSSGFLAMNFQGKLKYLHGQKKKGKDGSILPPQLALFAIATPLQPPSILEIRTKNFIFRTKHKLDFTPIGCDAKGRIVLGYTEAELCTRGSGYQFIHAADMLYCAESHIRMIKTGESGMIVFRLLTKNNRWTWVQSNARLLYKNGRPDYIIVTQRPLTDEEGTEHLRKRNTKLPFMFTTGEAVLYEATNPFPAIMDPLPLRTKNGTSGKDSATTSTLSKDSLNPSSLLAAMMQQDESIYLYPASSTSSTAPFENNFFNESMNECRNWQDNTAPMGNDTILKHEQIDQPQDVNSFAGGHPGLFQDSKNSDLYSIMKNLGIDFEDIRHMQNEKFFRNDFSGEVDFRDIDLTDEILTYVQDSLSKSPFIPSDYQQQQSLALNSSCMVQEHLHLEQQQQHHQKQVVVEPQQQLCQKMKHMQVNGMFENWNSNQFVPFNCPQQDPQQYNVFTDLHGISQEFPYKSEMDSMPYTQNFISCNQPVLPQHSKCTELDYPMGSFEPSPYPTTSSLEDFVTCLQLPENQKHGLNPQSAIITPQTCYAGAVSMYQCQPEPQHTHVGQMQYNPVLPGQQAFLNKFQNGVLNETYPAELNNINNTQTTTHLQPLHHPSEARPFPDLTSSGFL
# Sequence of CCAAT/enhancer-binding protein beta (Homo sapiens) (P17676 whole entry, looked up): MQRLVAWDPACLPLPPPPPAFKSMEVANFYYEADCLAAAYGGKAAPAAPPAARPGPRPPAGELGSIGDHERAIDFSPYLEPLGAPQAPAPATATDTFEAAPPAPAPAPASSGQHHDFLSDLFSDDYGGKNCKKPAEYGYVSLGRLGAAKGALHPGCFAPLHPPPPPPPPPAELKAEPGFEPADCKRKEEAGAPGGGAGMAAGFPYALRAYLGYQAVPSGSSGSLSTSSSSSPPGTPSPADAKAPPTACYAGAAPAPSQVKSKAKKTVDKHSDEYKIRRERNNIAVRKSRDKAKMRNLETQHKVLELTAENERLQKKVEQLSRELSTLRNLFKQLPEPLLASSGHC
compound,measurement,setting,value
CC1=C(/C=C/C(C)=C/C=C/C(C)=C/C(=O)O)C(C)(C)CCC1,AC50,[1],62 µM (active)
same,outcome,[2],inactive
same,outcome,[3],inactive
same,outcome,[4],inactive
same,outcome,[5],inactive
same,AC50,[6],86.8 µM (active)
same,outcome,[7],inactive
same,outcome,[8],inactive
same,AC50,[9],79.9 µM (active)
same,outcome,[10],inactive
same,AC50,[11],6.62 µM (active) and 193 nM (active)
same,AC50,[12],75.8 µM (active)
same,outcome,[12],inactive
same,AC50,[13],0.763 µM (active)
same,outcome,[13],inactive
same,outcome,[14],inactive
same,AC50,[15],42 µM (active)
same,outcome,[15],inactive
same,outcome,[16],inactive
CCCCCCCC(=O)O,outcome,[1],inactive
same,outcome,[2],inactive
same,outcome,[3],inactive
same,outcome,[4],inactive
same,outcome,[5],inactive
same,outcome,[6],inactive
same,outcome,[7],inactive
same,outcome,[8],inactive
same,outcome,[9],inactive
same,outcome,[10],inactive
same,outcome,[11],inactive
same,outcome,[12],inactive
same,outcome,[13],inactive
same,outcome,[14],inactive
same,outcome,[15],inactive
same,outcome,[17],inactive
same,outcome,[16],inactive
